From PubChem BioAssay (Tox21)
Inconclusive results are not listed. Entries that show only a call come without a potency. The source made the active and inactive calls. Unless noted, calls come from the whole dose curve; as a rule, active = well fitted curve in the direction sought with a large enough effect in the repeat runs; inconclusive = weak or mixed curves; inactive = no such curve, though single readings can be large; an effect the other way counts as inactive or inconclusive.

Tests used:
[1] = qHTS assay to identify small molecule agonists of the constitutive androstane receptor (CAR) signaling pathway - cell viability counter screen (AID 1224836); note: series mostly up to about 92 µM; nearly all actives have a fitted effect of over 45% in size
Procedure, shortened: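 Cells were seeded and incubated 4 hrs. Compounds were added across 15 concentrations together with PK11195 at 0.75 uM final. Plates were incubated 23 hrs at 37 C. CellTiter-Fluor was added and fluorescence measured.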

[2] = qHTS assay to identify small molecule antagonists of the constitutive androstane receptor (CAR) signaling pathway - cell viability counter screen (AID 1224837); note: series mostly up to about 92 µM; nearly all actives have a fitted effect of over 45% in size
Procedure, shortened: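 HepG2-CYP2B6-hCAR cells, 2500/well, 4 hr pre-incubation; compound titration, 15 conc.; CITCO 50 nM final; 23 hr, 37 C/5% CO2; CellTiter-Fluor, fluorescence intensity.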

[3] = target: Nuclear receptor subfamily 1 group I member 3 (Homo sapiens) (UniProt Q14994); experiment: qHTS assay to identify small molecule antagonists of the constitutive androstane receptor (CAR) signaling pathway (AID 1224838);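 note: HepG2 cells stably expressing hCAR with CYP2B6 luciferase reporter stimulated by CITCO; nearly all actives have a fitted effect of over 40% in size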; note: potency is the fitted concentration of half-maximal effect
Chain of Nuclear receptor subfamily 1 group I member 3 (Homo sapiens) (Q14994 whole entry, looked up): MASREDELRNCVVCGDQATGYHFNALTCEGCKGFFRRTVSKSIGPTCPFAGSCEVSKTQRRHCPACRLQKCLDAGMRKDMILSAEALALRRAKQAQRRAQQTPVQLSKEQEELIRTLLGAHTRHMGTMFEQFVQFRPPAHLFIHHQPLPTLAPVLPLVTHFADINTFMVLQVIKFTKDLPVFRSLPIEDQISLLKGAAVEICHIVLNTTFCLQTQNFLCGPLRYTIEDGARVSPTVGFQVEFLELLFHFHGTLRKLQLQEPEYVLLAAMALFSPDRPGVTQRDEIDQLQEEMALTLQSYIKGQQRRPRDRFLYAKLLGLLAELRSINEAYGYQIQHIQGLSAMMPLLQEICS
Procedure, shortened: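 HepG2-CYP2B6-hCAR cells; 4 h pre-incubation; cpd (15 conc) + CITCO 50 nM final; 24 h, 37 C/5% CO2; ONE-Glo, luminescence.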

[4] = target: Nuclear receptor subfamily 1 group I member 3 (Homo sapiens) (UniProt Q14994); experiment: qHTS assay to identify small molecule agonists of the constitutive androstane receptor (CAR) signaling pathway (AID 1224839); note: nearly all actives have a fitted effect of over 15% in size; note: potency is the fitted concentration of half-maximal effect;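 for activation: HepG2 cells stably carrying human CAR and a CYP2B6 luciferase reporter; series mostly up to about 92 µM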
Procedure, shortened: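 Cells were plated and incubated 4 hrs, then dosed with compounds at 15 concentrations. PK11195 was added to 0.75 uM final. After 24 hrs at 37 C, luciferase luminescence was measured.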

[5] = qHTS assay to identify small molecule antagonists of the estrogen related receptor signaling pathway with the pleiotropic PPARgamma coactivator (PGC) from Tox21 10K library - cell viability counter screen (AID 1224840; active = well fitted cell-killing curve with a large enough effect in the repeat runs, not every such curve was filed as active; note: nearly all actives have a fitted effect of over 40% in size)
Procedure, shortened: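 PGC/ERR cells, 2,000/well; 6 h pre-incubation 37 C/5% CO2; cpd in DMSO via pin tool; 17.5 h 37 C; CellTiter-Fluor, 30 min; fluorescence.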

[6] = qHTS assay to identify small molecule agonists of the hypoxia (HIF-1) signaling pathway - cell viability counter screen (AID 1224844; calls by dose curve; note: nearly all actives have a fitted effect of over 50% in size; note: potency is the fitted concentration of half-maximal effect)
Procedure, shortened: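 ME-180 HRE-bla cells, 2,000/well, 0.5% dialyzed FBS; 5 hr settle, 17 hr compound at 37C/5% CO2; CCF4-AM reporter read first, then CellTiter-Glo luminescence after 30 min RT.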

[7] = target: Thyrotropin receptor (Homo sapiens) (UniProt P16473); experiment: qHTS assay to identify small molecule agonists of the thyroid stimulating hormone receptor (TSHR) signaling pathway (AID 1224843; calls by dose curve; note: nearly all actives have a fitted effect of over 45% in size)
Chain of Thyrotropin receptor (Homo sapiens) (P16473 whole entry, looked up): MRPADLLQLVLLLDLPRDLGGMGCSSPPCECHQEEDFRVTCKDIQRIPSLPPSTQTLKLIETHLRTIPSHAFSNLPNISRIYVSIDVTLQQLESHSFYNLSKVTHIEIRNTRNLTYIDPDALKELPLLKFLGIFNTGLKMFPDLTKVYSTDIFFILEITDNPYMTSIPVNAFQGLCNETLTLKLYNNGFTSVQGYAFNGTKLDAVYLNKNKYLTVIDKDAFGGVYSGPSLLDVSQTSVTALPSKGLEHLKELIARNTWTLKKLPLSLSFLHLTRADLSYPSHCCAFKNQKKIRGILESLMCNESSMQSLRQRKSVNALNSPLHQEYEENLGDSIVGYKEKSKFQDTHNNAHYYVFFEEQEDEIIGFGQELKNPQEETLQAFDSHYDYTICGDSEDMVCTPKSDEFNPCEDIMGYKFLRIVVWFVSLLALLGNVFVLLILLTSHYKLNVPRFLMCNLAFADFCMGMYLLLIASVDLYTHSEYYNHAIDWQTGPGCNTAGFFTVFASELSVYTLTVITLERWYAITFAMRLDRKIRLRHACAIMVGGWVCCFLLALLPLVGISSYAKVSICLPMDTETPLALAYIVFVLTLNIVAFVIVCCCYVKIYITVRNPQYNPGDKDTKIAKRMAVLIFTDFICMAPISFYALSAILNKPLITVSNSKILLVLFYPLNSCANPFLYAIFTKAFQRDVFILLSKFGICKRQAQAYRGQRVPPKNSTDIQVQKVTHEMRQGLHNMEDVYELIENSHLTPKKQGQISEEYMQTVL
Procedure, shortened: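 TSHR-HEK293 cells in agonist mode, 30 min room-temperature step, then cAMP measured by competitive HTRF (cAMP-d2 with anti-cAMP cryptate) after 1 h at room temperature. Tested at 15 concentrations in triplicate.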

[8] = qHTS assay to identify small molecule agonists of H2AX (AID 1224845; active = well fitted activation curve with a large enough effect in the signal ratio in the repeat runs, not every such curve was filed as active; the % refers to the signal ratio)
Procedure, shortened: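 Wild-type CHO-K1 cells, plated overnight, exposed 3hr at 37C to 15 concentrations (0.76% DMSO final). Lysed, then HTRF anti-pH2AX (S139) cryptate and anti-H2AX-d2 antibodies, 24 hr room temperature; 665/620 nm emission read.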

[9] = qHTS assay to identify small molecule agonists of the estrogen related receptor signaling pathway with the pleiotropic PPARgamma coactivator (PGC) from Tox21 10K library (AID 1224842); note: nearly all actives have a fitted effect of over 15% in size
Procedure, shortened: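 PGC/ERR reporter cell line, 2,000 cells per well, incubated 6 h at 37 C before 23 nL compound in DMSO was added. After 18 h at 37 C, One-Glo luminescence read following 30 min at room temperature.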

SMILES | Potency [1] | Potency [2] | Potency [3] | Potency [4] | Potency [5] | Potency [6] | Potency [7] | Potency [8] | Potency [9]
O=[N+]([O-])c1ccc2ccc3cccc4ccc1c2c34 | inactive | inactive | 4.85 µM (active) | inactive | inactive | 34.7 µM (active) |  |  | 
Nc1ccccc1C(=O)Oc1ccc2ccccc2c1 | inactive | inactive | inactive | 54.5 µM (active) | inactive |  | inactive |  | 
O=[N+]([O-])c1cc(Cl)ccc1Cl | inactive | inactive | inactive | inactive | inactive | inactive | inactive | inactive | 
C[As+](C)(C)CC(=O)[O-] | inactive | inactive | inactive | inactive | inactive | inactive | inactive | inactive | inactive
Oc1ccc2ccc3cccc4ccc1c2c34 | inactive | inactive | inactive | 61.1 µM (active) | inactive | inactive | inactive |  | 
CC(C)(COCC1CO1)COCC1CO1 (stereo not drawn) | inactive | inactive | inactive | inactive | inactive |  | inactive | inactive | inactive
Cc1cccc(OP(=O)(Oc2cccc(C)c2)Oc2cccc(C)c2)c1 | inactive | inactive | inactive | 30.6 µM (active) | inactive | inactive | inactive | inactive | 
COc1ccc(OC)c(CC(C)N)c1 (stereo not drawn) | inactive | inactive | inactive | inactive | inactive | inactive | inactive | inactive | 
Oc1ccc(I)cc1 | inactive | inactive | inactive | inactive | inactive | inactive | inactive | inactive | 
CC(C)(C)OO | inactive | inactive | inactive | inactive | inactive | inactive | inactive | inactive | 
CC(C)OS(C)(=O)=O | inactive | inactive | inactive | inactive | inactive | inactive | inactive | inactive | 
c1ccc2c(c1)[nH]c1cnccc12 | inactive | inactive | inactive | inactive | inactive | inactive | inactive | inactive | 
O=C(O)COc1nc(Cl)c(Cl)cc1Cl | inactive | inactive | inactive | inactive | inactive | inactive | inactive | inactive | 
CC(C)[C@H](C(=O)OC(C#N)c1cccc(Oc2ccccc2)c1)c1ccc(OC(F)F)cc1 (stereo partly drawn) | inactive | inactive | inactive | inactive | inactive | inactive | inactive | inactive | inactive
O=S(=O)(c1ccc(Cl)cc1)c1ccc(Cl)cc1 | inactive | inactive | inactive | 49.2 µM (active) | inactive | inactive |  |  | inactive
Cn1[nH]nnc1=S | inactive | inactive | inactive | inactive | inactive | inactive | inactive | inactive | 
CN(C)CCc1c[nH]c2ccc(O)cc12 | inactive | inactive | inactive | inactive | inactive | inactive | inactive |  | 
CCOC(=O)OC1=C(c2cc(C)ccc2C)C(=O)NC12CCC(OC)CC2 (stereo not drawn) | inactive | inactive | inactive | inactive | inactive | inactive |  | inactive | 
CC(C)Oc1cccc(NC(=O)c2ccccc2C(F)(F)F)c1 | inactive | inactive | inactive | 61.1 µM (active) | inactive |  |  | inactive | inactive
Cc1c(Cl)c(=O)oc2cc(OP(=O)(OCCCl)OCCCl)ccc12 | inactive | inactive | inactive | inactive | inactive | inactive | inactive |  | 
CCCCCCCCCCCCBr | inactive | inactive | inactive | inactive | inactive |  | inactive | inactive | 
NC(=O)CCl | inactive | inactive | inactive | inactive | inactive | inactive | inactive | inactive | 
Nc1c(Oc2ccccc2)cc(O)c2c1C(=O)c1ccccc1C2=O | inactive | inactive | inactive | 6.68 µM (active) | inactive | inactive |  | inactive | 
CC(C)CBr | inactive | inactive | inactive | inactive | inactive | inactive | inactive | inactive | inactive
